Measurements published in PubChem BioAssay (Tox21).
Values joined by “and” are separate entries in the source; they are usually repeats but may differ in a detail not shown here. Identical values can stand only once. Inconclusive results are not listed. Values without a mark were called inactive. Active and inactive are the calls of the source. The call rests on the fitted dose curve; in most records, active means well fitted cell-killing curve with a large enough effect in the repeat runs; inconclusive means weak or mixed curves, or effect the other way; inactive means no such curve, though single readings can be large or run the other way.
On the % scale 0 is the no-effect control and ±100 the full control effect; potency means the concentration at half of the fitted maximal effect.

Experiment: qHTS assay for identifying genotoxic compounds that show differential cytotoxicity against isogenic chicken DT40 cell lines with known DNA damage response pathways - Rev3 mutant cell line (AID 743014); further: nearly all actives have a fitted effect of over 55% in size
Conditions: chicken DT40 Rev3-/- viability, CellTiter-Glo, 40 h; series mostly up to 68.4 µM; activity, negative = cytotoxicity: at the top concentration
Description: National Center for Advancing Translational Sciences [NCATS]
NIH Chemical Genomics Center [NCGC]
U.S. Environmental Protection Agency [EPA]
National Institutes of Environmental Health Sciences [NIEHS]
National Toxicology Program [NTP]
U.S. Food and Drug Administration [FDA]
DNA repair pathways play a critical role in cellular homeostasis by repairing DNA damage induced by endogenous processes and xenobiotics. Isogenic chicken DT40 cell lines deficient in different DNA repair pathways can be used to identify genotoxic compounds and aid in characterizing the nature of the DNA damage induced. Two DNA repair-deficient cell lines with disrupted genes, Rad54/Ku70 or Rev3, were used to screen the Tox21 10K compound library. Possible genotoxicity was based on the presence of a significant increase in cytotoxicity in one or more of the DNA repair-deficient cell lines compared to that observed in the parental DNA repair-proficient cell line. CellTiter Glo viability assay (Promega, Madison, WI) was used to measure cell viability in these cells after compound treatment. This assay includes the data from the Rev3 mutant cell line.
Tox21 Assay Protocol Summary:
300 DT40 mutant cells in 5 uL/well were dispensed into white, solid-bottom 1536-well plates using a Multidrop Combi (ThermoFisher Scientific, Waltham, MA) dispenser. After the assay plates were incubated at 37 C/5% CO2 for approximately 0.5 hour, 23 nL of compounds dissolved in DMSO, positive controls or DMSO only was transferred into the assay plate by a pintool work station (Kalypsys, San Diego, CA). The assay plates were incubated at 37 C/5% CO2 for 40 hours. After 5 uL per well of CellTiter-Glo reagent was added into each well of the assay plates, the plates were incubated for 30 min at room temperature and the luminescence intensity of the plates was measured using a ViewLux (PerkinElmer, Shelton, CT) plate reader.
In the case of `C=C(C)C(=O)OCCOCC`, the “activity, negative = cytotoxicity” value is reported as -0.603% [at 95 µM]. In the case of `CO[C@@H]1[C@H](OC(=O)/C=C/C=C/C=C/C=C/C(=O)O)CC[C@]2(CO2)[C@H]1[C@@]1(C)O[C@@H]1CC=C(C)C`, the Potency is reported as 2.1 nM (active) and 17.2 nM (active). For `COc1ccc(C(=O)c2ccc(OC)cc2O)c(O)c1`, the “activity, negative = cytotoxicity” value was -1.23% [at 95 µM]. In the case of `CCCCCCCN`, the “activity, negative = cytotoxicity” value is reported as -3.98% [at 95 µM]. For `O=C1c2ccccc2S(=O)(=O)N1CCCCN1CCN(c2ncccn2)CC1`, the “activity, negative = cytotoxicity” value was -16.6%. In the case of `CCCCC/C=C\C/C=C\CCCCCCCC(=O)NC(C)c1ccccc1` (stereo not given), the “activity, negative = cytotoxicity” value is reported as -21.7%. In the case of `CCOC(=O)C1=C[C@]2(CC)CCCN3CCc4c(n1c1ccccc41)[C@@H]32`, the Potency is reported as 10.6 µM (active) and 9.44 µM (active). With `CC1(c2ccccc2)OC(C(=O)O)=CC1=O` (stereo not given) the “activity, negative = cytotoxicity” value was 3.83%. In the case of `CCCCCCCCCCCCCCCCOS(=O)(=O)O`, the “activity, negative = cytotoxicity” value is reported as -1.34%. In the case of `Nc1ncn([C@H]2C[C@H](O)[C@@H](CO)O2)c(=O)n1`, the Potency is reported as 0.106 µM (active). For `CCCCCCCC/C=C\CCCCCCCC(=O)OCC`, the “activity, negative = cytotoxicity” value was 5.83%. For `CC1OC(=O)C(C)OC1=O` (stereo not given), the “activity, negative = cytotoxicity” value was 0.257%. For `Nc1ccccc1S(=O)(=O)c1ccccc1`, the “activity, negative = cytotoxicity” value was -10.3%. In the case of `NC(N)=NCCC[C@H](N)C(=O)O`, the “activity, negative = cytotoxicity” value is reported as 6.81%. In the case of `C=C1C(=C/C=C2\CCC[C@]3(C)[C@@H]([C@H](C)/C=C/[C@@H](O)C4CC4)CC[C@@H]23)C[C@@H](O)C[C@@H]1O`, the Potency is reported as 11.9 µM (active). For `C=C(C)C(=O)OCCO`, the “activity, negative = cytotoxicity” value was -8.02% [at 95 µM]. `CN(C)c1ccc(/C=C/c2ccc([N+](=O)[O-])cc2)cc1` gave an activity, negative = cytotoxicity of -15.9% [at 8.53 µM]. In the case of `CCN(CC)c1ccc2c(-c3ccccc3C(=O)O)c3ccc(=[N+](CC)CC)cc-3oc2c1`, the Potency is reported as 8.63 µM (active). In the case of `CC(=O)NO`, the “activity, negative = cytotoxicity” value is reported as 7.39%. For `Cc1ncc(CO)c(C=O)c1O`, the “activity, negative = cytotoxicity” value was 6.81%. For `CC(C)(CO)[N+](=O)[O-]`, the “activity, negative = cytotoxicity” value was 12.5%. With `COc1ccc(C(=O)Nc2nc3ccccc3c(NCc3ccccc3)c2C#N)cc1` the Potency was 38.6 µM (active). For `CCN(CC)CCOC(=O)C(Cc1cccc2ccccc12)CC1CCCO1` (stereo not given), the “activity, negative = cytotoxicity” value was -13.3% [at 31.4 µM]. In the case of `Cc1cccc(C)c1NC(=O)CN(CC(=O)O)CC(=O)O`, the “activity, negative = cytotoxicity” value is reported as 14.8%. With `C[C@@H]1C[C@H]2O[C@@]3(O[C@@H]2C(C)(C)O)[C@H](O)[C@@]2(C)[C@@H]4CC[C@H]5C(C)(C)[C@@H](O[C@@H]6OC[C@@H](O)[C@H](O)[C@H]6O)CC[C@@]56C[C@@]46CC[C@]2(C)[C@@H]13` the “activity, negative = cytotoxicity” value was -9.15%. With `CN(Cc1ccc(C(C)(C)C)cc1)Cc1cccc2ccccc12` the Potency was “inactive”. With `COc1cc2c(cc1OC)C(C(C(=O)N(CCc1ccc(OC)c(OC)c1OC)CCc1ccc(OC)c(OC)c1OC)c1ccccc1)=NCC2` (stereo not given) the Potency was 10.6 µM (active). For `C#C[C@]1(O)CC[C@H]2[C@@H]3CCc4cc(OC5CCCC5)ccc4[C@H]3CC[C@@]21C`, the Potency was 2.11 µM (active). With `Nc1cc(C(=O)O)c(O)c(S(=O)(=O)O)c1` the “activity, negative = cytotoxicity” value was 11.7%. For `C/C=C/C(=O)CC`, the “activity, negative = cytotoxicity” value was -2.89% [at 18.2 µM]. With `OCc1cc(C(O)CNCCCCCCOCCCCc2ccccc2)ccc1O` (stereo not given) the Potency was 5.96 µM (active) and 4.73 µM (active). With `CCC(C)O` (stereo not given) the “activity, negative = cytotoxicity” value was -0.162% [at 95 µM]. With `CN1CCC(N(Cc2cccs2)c2ccccc2)CC1` the Potency was 11.9 µM (active). With `Clc1ccc2c(c1)CCc1cccnc1C2=C1CCNCC1` the Potency was 7.5 µM (active). In the case of `CC/C=C\CCOC(=O)CC`, the “activity, negative = cytotoxicity” value is reported as -0.232%. For `O=C1OC(=O)C2C3C=CC(C3)C12` (stereo not given), the “activity, negative = cytotoxicity” value was -7.76%. With `CC(C)(C)Cl` the “activity, negative = cytotoxicity” value was 15% [at 95 µM]. For `OCCN1CCN(CCCN2c3ccccc3C=Cc3ccccc32)CC1`, the Potency was 1.68 µM (active) and 15 µM (active). With `C[N+]1(CC2COC(c3ccccc3)(C3CCCCC3)O2)CCCCC1` (stereo not given) the Potency was 3.76 µM (active). For `C=CCOC(=O)CCC1CCCCC1`, the “activity, negative = cytotoxicity” value was -15.4%.
